In PubChem BioAssay AID624117 (National Center for Advancing Translational Sciences (NCATS), 2012):
Records with an inconclusive call do not appear. A call without a number means that no potency is given here. Activity calls are given as the source filed them. Calls follow the shape of the dose curve; as a rule, active = well fitted curve in the direction sought with a large enough effect; inconclusive = small, poorly fitted or top-dose-only effect, or another doubt; inactive = no such curve, though single readings can be large or run the other way.

Test: qHTS Assay for Rab9 Promoter Activators: Hit Validation Using Renilla Luciferase Read-Out
How it was run: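 Hit validation in Huh7 NPC promoter-luciferase reporter line: compound treatment 24 h at 37 deg C, then luminescence measured after 10 min room-temperature incubation with […] reagent.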
Potency is read from the fitted curve at half-maximal effect.

Structure (SMILES)	Potency
CCOC(=O)c1csc(COc2ccc(OC)cc2)n1	inactive
CCCCCCC(=O)Nc1ccc(C(=O)N/N=C/c2cccnc2)cc1	inactive
Cc1cccc(NC(=O)CSc2nc3ccccc3o2)c1	inactive
CC(=O)c1c(C)[nH]c(C(=O)Nc2cccc(S(=O)(=O)N(C)C)c2)c1C	26 µM (active)
CCOc1cc(C2C(C#N)=C(N)Oc3n[nH]c(C)c32)ccc1OCCN1CCOCC1 (centres undefined)	inactive
O=C(NNC(=O)C1COc2ccccc2O1)c1ccccc1O (centres undefined)	inactive
COC(=O)CSc1nc2cc3c(cc2cc1C#N)OCO3	inactive
CCC(=O)N1c2ccccc2NC2=C(C(=O)CCC2)C1c1ccc(N(C)C)cc1 (centres undefined)	inactive
Cc1ccc(NC(=O)Nc2cccc3ccccc23)cc1	inactive
CCC(=O)NC(=S)Nc1ccc(N2CCOCC2)cc1	inactive
COc1cccc(NC(=O)CN2C(=O)CSc3ccc(S(=O)(=O)N4CCC(C)CC4)cc32)c1	inactive
COc1ccc2oc(=O)c(C(=O)NC(C)c3ccccc3)cc2c1 (centres undefined)	inactive
Cc1ccccc1NC(=O)CSc1ccc(-c2cccnc2)nn1	inactive
CC1CCc2sc(C(=O)NNC(=S)NC3CC3)cc2C1 (centres undefined)	inactive
O=C(c1cccc(Oc2ccc([N+](=O)[O-])cc2)c1)N1CCOCC1	inactive
O=C(CSc1nnc(-c2ccccn2)o1)Nc1ccccc1F	inactive
CCOc1ccc(CNC(=O)C2CCCN(S(C)(=O)=O)C2)cc1OC (centres undefined)	inactive
O=C(NCCc1c[nH]c2ccccc12)C(=O)NCC(c1ccco1)N1CCN(c2ccccc2F)CC1 (centres undefined)	inactive
NC(=O)C1(NC(=O)[C@@H]2CC3(CC(c4cccc(NC(=O)[C@@H]5CCC(=O)N5)c4)=NO3)CN2C(=O)c2ccccc2)CC1 (some centres undefined)	inactive
CCOC(=O)c1cc2sccc2n1CC(=O)N1CCCc2ccccc21	inactive

Structure (SMILES)	Potency
NC(=O)C(=O)NN=C1C2CC3CC(C2)CC1C3	inactive
CC1(C)CC(=O)c2c(O)c(-c3ccccc3)c(=O)n(-c3ccccc3)c2C1	inactive
COC(=O)c1cn(NC(=O)C2CCCCC2)c(=O)c2ccccc12	inactive
COC(=O)c1ccccc1S(=O)(=O)NNC(=O)Nc1ccccc1	inactive
Cc1ccc(NC(=O)c2ncc(Cl)c(Cl)c2Cl)cc1C	inactive
CC(=O)Nc1ccc(-c2csc(Nc3ncccn3)n2)cc1	inactive
N#CC/C(N)=N/NC(=O)CCCNc1ncc(C(F)(F)F)cc1Cl	inactive
Cc1ccc(S(=O)(=O)N2CCN(c3cnn(C)c(=O)c3Cl)CC2)cc1	inactive
CCOC(=O)CSc1nc2cc3c(cc2cc1C#N)OCO3	inactive
CC(C)(C)C(=O)NC(=S)Nc1ccccc1F	inactive
O=C(O)CSc1nnc(-c2ccncc2)n1CCc1ccccc1	inactive
CCN(Cc1nc2cc(Cl)ccc2c(=O)[nH]1)C(=O)C1CC(=O)N(c2cccc3ccccc23)C1 (centres undefined)	inactive
Cc1cccc(C)c1NC(=O)Nc1cccs1	inactive
CCOC(=O)CSc1nc2cc(C)ccc2cc1C#N	inactive
CC1CN(C(=O)c2ccncc2)CC(C)O1 (centres undefined)	inactive
COc1ccc(C(=O)OCC(=O)N2CCCC2=O)c(OC)c1	inactive
COCCNC(=O)Cn1nc(-c2ccccc2)c2ccccc2c1=O	inactive
O=C(CCS(=O)(=O)c1ccccc1)Nc1ccc(-c2nc3ccccc3s2)cc1	inactive
O=C(NCCc1ccccc1)c1cc2ncc(Br)cn2n1	inactive
